Measurements taken from ChEMBL document CHEMBL3988442, “University of Dundee, Small-Polar-MMV Screening Library” (2021).

target: T1, Proteasome subunit beta (Trypanosoma cruzi) (UniProt O96673); experiment: Trypanosoma cruzi proteasome chymotrypsin-like activity (TcProtChymo) assay.; format: functional; parameters: scale not given: in the data most compounds retested in dose-response had high values; conditions: 9.37 µM
T1 sequence (whole entry): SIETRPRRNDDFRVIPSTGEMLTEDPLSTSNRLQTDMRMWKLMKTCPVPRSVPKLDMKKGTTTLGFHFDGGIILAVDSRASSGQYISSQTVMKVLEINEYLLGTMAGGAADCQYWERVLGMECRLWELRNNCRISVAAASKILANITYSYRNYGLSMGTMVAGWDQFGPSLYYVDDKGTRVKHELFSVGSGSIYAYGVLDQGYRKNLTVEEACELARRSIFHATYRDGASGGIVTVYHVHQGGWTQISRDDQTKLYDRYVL

Structure (SMILES)	Percent Effect
COc1ccc(CCN2CCCC(CN(C)Cc3ccc(C)o3)C2)cc1 (centres undefined)	0.772%
CC(C)(C(=O)NCC(N)=O)c1ccccc1F	6.67%
COc1cc(C)c(C(C)NC(=O)Nc2nnc(C)s2)cc1OC (centres undefined)	7.64%
Cc1ccc(CN2CC[C@H]3[C@@H]2CCC(=O)N3CCN2CCCC2)s1	10.5%
CS(=O)(=O)NC[C@@H]1OC[C@H]2CN(C(=O)c3ccc[nH]3)CC[C@H]21	10.6%
CC(C)OCCCNC(=O)CN1CCC(N2CCN(C)C2=O)CC1	7.45%
O=C(Cn1nc(-c2ccc(F)cc2)oc1=O)Nc1ccccc1	21.6%
CNS(=O)(=O)c1cccc(C(C)NCc2nccn2C(C)C)c1 (centres undefined)	16.3%
Cc1cc(C)n(CC2CCCN2C(=O)c2cccc3[nH]ncc23)n1 (centres undefined)	-4.49%
CC1CCCN(Cc2c(C3CCOCC3)[nH]c3ncccc23)C1 (centres undefined)	14.3%
CCCc1nc(CN2CCOC(CNc3cccnn3)C2)cs1 (centres undefined)	10.3%
CN(C)C(=O)C1CN(Cc2c[nH]cn2)CCN(C2CCOCC2)C1 (centres undefined)	6.24%
CC(Oc1ccccc1C(F)(F)F)C(=O)NCC(N)=O (centres undefined)	12.9%
CCn1cc(CN(C)S(=O)(=O)c2ccc(Cl)cc2)cn1	10.3%
Cc1cnn(CC2CCCCN2C(=O)CN(C)C2CC2)c1 (centres undefined)	16.8%
Cc1ccc(NC2CCN(C(=O)Cc3cccc(F)c3)CC2)nn1	6.67%
O=C(NCCCN1CCOCC1)c1cc(-c2ccco2)[nH]n1	11.2%
CCc1ccc(S(=O)(=O)Nc2cc(C(=O)O)c(F)cc2F)s1	6.51%
O=C(Nc1ccc(F)cc1)N1C[C@H]2CC[C@@H]1CN(Cc1cccnc1)C2	13.3%
CCC(C)NC(=O)Nc1ccc(CN2CCOC2=O)cc1 (centres undefined)	12.1%

Structure (SMILES)	Percent Effect
Cc1cnc2c(S(=O)(=O)NCC3CCS(=O)(=O)C3)cccc2c1 (centres undefined)	16.8%
Cn1ncc2c(=O)[nH]c(CN3CCCC3CC3CCCCC3)nc21 (centres undefined)	6.85%
COc1cc(CNC(=O)c2c(C)noc2C(C)C)ccn1	10.8%
Cc1nc(C)n(CC2CN(CCc3ccncc3)CCO2)n1 (centres undefined)	10.3%
Nc1cc2c(nn1)CCN(C(=O)c1cccc3c1OCCO3)C2	4.05%
COc1cccc(CN2CCCCCC2c2cccs2)c1O (centres undefined)	15.8%
CC(C)c1cc(NC(=O)CN2CCc3ccccc3C2)on1	10.6%
Cc1cc(C[C@@H]2COC[C@H]2NCc2ccc(Br)s2)on1	-1.72%
Cn1nc(C2CN(C(=O)c3cscn3)C2)c2nccnc21	17.2%
Cc1cc(C)n(CC(=O)N2CCC(NS(=O)(=O)c3ccccc3)CC2)n1	4.84%
Cc1ccccc1C(=O)CN1C(=O)c2ccccc2CS1(=O)=O	12.8%
CCCS(=O)(=O)N1CCC(NC(=O)c2ccc(Cl)s2)CC1	3.14%
COCC(c1cccc(C(F)(F)F)c1)N(C)C(=O)c1cc(C)n[nH]1 (centres undefined)	9.02%
Cc1nn(C)c(C)c1CCC(=O)N1CCCC1Cn1cccn1 (centres undefined)	3.63%
CN(Cc1ccc(F)cc1)C(=O)NCc1nnc2n1CCCCC2	7.62%
Cc1cc(CN2CCN(C(=O)NCc3nc(C)cs3)CC2)on1	12.9%
COCCOc1ccc(NC(=O)C2CC(=O)N(C)C2)cn1 (centres undefined)	1.06%
Cc1cnn(CC2CCCN2C(=O)CCc2nc3ccccc3[nH]2)c1 (centres undefined)	-3.69%
CCN(CC)C(=O)c1ccc(-c2ccsc2)nc1C	25.3%
